CYP2C9 activ: human CYP2C9 activators, primary screen, biochemical, luminescence; AID 1024, 2008; Cytochrome P450 2C9 (Homo sapiens), P11712; activation factor at 5 µM; recombinant CYP2C9, luciferin-H conversion; stronger effect = higher value; factor 1 = untreated enzyme, 0 = blocked; 1.4% of 96,000 active;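 active = activation factor of 2 or more for CYP2C9 at a 5 µM dose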;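 also: 0 = sulfaphenazole-blocked wells and 1 = vehicle-only wells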
CYP2C19 inhib: blockers of cytochrome P450 2C19 activity – biochemical, luminescence, ADME assay, primary screen; P33261; CYP2C19 Supersomes, luciferin-H EGE luminescence, 30 min; inhibition, % at 5 µM; 21% of 96,000 active; AID 778, 2007;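 active = CYP2C19 inhibition above a set limit at 5 µM in the primary screen, cut at about 50% in these data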;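 also: plate controls were negative control wells for no effect and 2.5 mM tranylcypromine positive control for full effect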
Target sequence (P33261 whole entry, looked up): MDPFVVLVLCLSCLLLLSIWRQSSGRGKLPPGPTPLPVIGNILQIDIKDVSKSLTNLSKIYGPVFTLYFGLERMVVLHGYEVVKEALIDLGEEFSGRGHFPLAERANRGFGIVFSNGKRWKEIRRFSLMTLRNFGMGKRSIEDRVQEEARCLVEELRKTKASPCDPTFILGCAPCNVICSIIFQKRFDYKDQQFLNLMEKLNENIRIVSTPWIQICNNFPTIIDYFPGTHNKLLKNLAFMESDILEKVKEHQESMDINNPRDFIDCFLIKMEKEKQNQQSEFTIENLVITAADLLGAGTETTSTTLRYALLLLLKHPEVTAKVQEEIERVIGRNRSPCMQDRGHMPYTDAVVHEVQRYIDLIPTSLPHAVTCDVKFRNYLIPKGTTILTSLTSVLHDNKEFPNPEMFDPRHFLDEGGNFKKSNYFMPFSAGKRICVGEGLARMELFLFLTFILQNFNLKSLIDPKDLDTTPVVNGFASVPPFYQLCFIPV
CYP2C9 inh: blockers of cytochrome P450 2C9 activity – biochemical, luminescence, ADME assay, primary screen | 20% of 96,000 active | P11712 | CYP2C9 Supersomes, luciferin-H conversion | inhibition, % at 5 µM;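 active = blocking of liver enzyme CYP2C9 beyond about 50% at 5 µM, limit read from the data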
PostGolgi ctrl: growth inhibition of yeast control strain, primary screen, counter-screen for post-Golgi transport modulator project; efflux-deficient yeast background strain, growth absorbance A615, 16 h; inhibition, % at 10 µM; 5% of 98,000 active; AID 738, 2007
CYP2C19 act: human CYP2C19 activators, primary screen, biochemical, luminescence; Cytochrome P450 2C19 (Homo sapiens), P33261; 96,000 tested, under 10 active; activation factor at 5 µM; AID 1025, 2008; recombinant CYP2C19, luciferin-H EGE luminescence; stronger effect = higher value; 0 = fully inhibited enzyme, 1 = untreated enzyme;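 active = activation factor of at least 2 at 5 µM in the primary screen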;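 also: 0 = wells with 2.5 mM tranylcypromine and 1 = vehicle-only wells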
PostGolgi yeast: phenotypic screen on post-Golgi transport, primary screen | 0.9% of 98,000 active | AID 739, 2007 | post-Golgi transport phenotypic cell assay | inhibition, % at 10 µM;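 also: yeast cells grown in 1536-well plates; yeast grown about 18 h at 30C before absorbance read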
An asterisk follows results filed as active. Rows were chosen to be rich in hits. Some 32% of all compounds tested hit in one or more screens of this group. Rule as the data show it, unless noted: active = inhibition above about 30%; inactive = the rest.

What do the screens show for `COC(=O)C(CC(=O)c1ccc(Br)cc1)n1ccnc1` (configuration not stated)?
CYP2C9 activ: 0.2; CYP2C19 inhib: 96*; CYP2C9 inh: 81*; PostGolgi ctrl: -3; CYP2C19 act: 0; PostGolgi yeast: -5

How did COC(=O)c1ccc(Sc2ccccc2NS(=O)(=O)c2ccc(NC(C)=O)cc2)nc1 do in these assays?
CYP2C9 activ: 0.2; CYP2C19 inhib: 61*; CYP2C9 inh: 80*; PostGolgi ctrl: 17; CYP2C19 act: 0.4; PostGolgi yeast: -6

Results for Cc1cccc(OC(=O)c2ccc3nccnc3c2)c1 ?
CYP2C9 activ: 0.5; CYP2C19 inhib: 7; CYP2C9 inh: 54*; PostGolgi ctrl: 10; CYP2C19 act: 0.9; PostGolgi yeast: 6

How did CN(Cc1nc(-c2ccccn2)no1)S(=O)(=O)c1ccccc1 do in these assays?
CYP2C9 activ: 0.8; CYP2C19 inhib: 64*; CYP2C9 inh: 15; PostGolgi ctrl: 1; CYP2C19 act: 0.4; PostGolgi yeast: 0

How did O=C(O)CCC(=O)Nc1ccc(Cc2ccc(NC(=O)CCC(=O)O)cc2)cc1 do in these assays?
CYP2C9 activ: 1; CYP2C19 inhib: 5; CYP2C9 inh: 4; PostGolgi ctrl: 19; CYP2C19 act: 1; PostGolgi yeast: -10

What do the screens show for `CCOC(=O)c1sc(NC(=O)CN(CC(C)C)CC(C)C)c(C(=O)OCC)c1C`?
CYP2C9 activ: 0.4; CYP2C19 inhib: 35; CYP2C9 inh: 62*; PostGolgi ctrl: -4; CYP2C19 act: 0.7; PostGolgi yeast: 4

How did Cn1nc(C(=O)NCc2ccccc2)c2ccccc2c1=O do in these assays?
CYP2C9 activ: 0.8; CYP2C19 inhib: 58*; CYP2C9 inh: 24; PostGolgi ctrl: -8; CYP2C19 act: 0.4; PostGolgi yeast: 12

How did CCCCn1c(=O)[nH]c2ccccc21 do in these assays?
CYP2C9 activ: 1; CYP2C19 inhib: 29; CYP2C9 inh: 1; PostGolgi ctrl: 5; CYP2C19 act: 0.7; PostGolgi yeast: -7

Results for CCOc1ccccc1NC(=O)C1=C(C)NC(=O)NC1c1cccc(OC)c1OC (configuration not stated) ?
CYP2C9 activ: 0.9; CYP2C19 inhib: 20; CYP2C9 inh: 12; PostGolgi ctrl: 17; CYP2C19 act: 0.8; PostGolgi yeast: -5

What do the screens show for `O=C(CCl)Oc1ccc2occ(C(=O)c3cccs3)c2c1`?
CYP2C9 activ: 0.8; CYP2C19 inhib: 28; CYP2C9 inh: 24; PostGolgi ctrl: 3; CYP2C19 act: 0.7; PostGolgi yeast: 3

What do the screens show for `Cc1cc(NCc2ccccc2)nc(-c2ccccc2O)n1`?
CYP2C9 activ: 0.3; CYP2C19 inhib: 30; CYP2C9 inh: 65*; PostGolgi ctrl: 57*; CYP2C19 act: 0.7; PostGolgi yeast: -11

Results for COc1ccc(-n2c(SCC(N)=O)nnc2-c2ccc(NS(=O)(=O)c3ccc(C)cc3)cc2)cc1 ?
CYP2C9 activ: 0.3; CYP2C19 inhib: 18; CYP2C9 inh: 73*; PostGolgi ctrl: -9; CYP2C19 act: 0.8; PostGolgi yeast: -2

How did CC(=O)C1=C(C)NC(SCC(=O)c2ccccc2)=C(C#N)C1CC(C)C (configuration not stated) do in these assays?
CYP2C9 activ: 0.4; CYP2C19 inhib: 42; CYP2C9 inh: 59*; PostGolgi ctrl: 10; CYP2C19 act: 0.6; PostGolgi yeast: -1

What do the screens show for `CCCNCC1COc2ccccc2O1` (configuration not stated)?
CYP2C9 activ: 1.1; CYP2C19 inhib: -10; CYP2C9 inh: -15; PostGolgi ctrl: -9; CYP2C19 act: 1.1; PostGolgi yeast: -5

Results for CC(C)c1ccc(/C=C/C(=O)n2nnc3ccccc32)cc1 ?
CYP2C9 activ: 1.1; CYP2C19 inhib: -22; CYP2C9 inh: -8; PostGolgi ctrl: 10; CYP2C19 act: 1.2; PostGolgi yeast: 12

Results for CCOc1ccc(CCNC(=O)C2CCC(=O)N2CCc2ccccc2)cc1OCC (configuration not stated) ?
CYP2C9 activ: 0.3; CYP2C19 inhib: 4; CYP2C9 inh: 68*; PostGolgi ctrl: 7; CYP2C19 act: 1; PostGolgi yeast: -1

What do the screens show for `CCOC(=O)N1CCC(NC(=O)c2cc3sccc3n2CC)CC1`?
CYP2C9 activ: 1.1; CYP2C19 inhib: 3; CYP2C9 inh: -15; PostGolgi ctrl: 16; CYP2C19 act: 1; PostGolgi yeast: 5

How did Cc1cc(NC(=O)CSc2ncnc3ccccc23)no1 do in these assays?
CYP2C9 activ: 0.8; CYP2C19 inhib: 22; CYP2C9 inh: 22; PostGolgi ctrl: 6; CYP2C19 act: 0.8; PostGolgi yeast: -8

What do the screens show for `N[C@@H](Cc1ccccc1)c1nnc(SCc2ccccc2F)o1`?
PostGolgi ctrl: 7; PostGolgi yeast: -3

What do the screens show for `CCc1cccc(NC(=O)c2snc3c(=O)[nH]cnc23)c1`?
CYP2C9 activ: 0.9; CYP2C19 inhib: 9; CYP2C9 inh: 10; PostGolgi ctrl: -5; CYP2C19 act: 0.9; PostGolgi yeast: 8

How did CCOC(=O)/C(=C\Nc1ccccc1C(F)(F)F)Sc1ncc(C(F)(F)F)cc1Cl do in these assays?
CYP2C9 activ: 0.2; CYP2C19 inhib: 59*; CYP2C9 inh: 82*; PostGolgi ctrl: 0; CYP2C19 act: 0.4; PostGolgi yeast: 9

Results for CCc1nnc(SCC(=O)Nc2ccc3c(c2)OCO3)o1 ?
CYP2C9 activ: 0.6; CYP2C19 inhib: 72*; CYP2C9 inh: 45; PostGolgi ctrl: 9; CYP2C19 act: 0.3; PostGolgi yeast: 3

Results for Cc1ccc(NC(=O)C(Cc2ccccc2)NC(=O)c2ccco2)cc1 (configuration not stated) ?
CYP2C9 activ: 0.8; CYP2C19 inhib: 21; CYP2C9 inh: 24; PostGolgi ctrl: 7; CYP2C19 act: 0.8; PostGolgi yeast: -3

What do the screens show for `O=C(Oc1cccc(NC(=O)c2ccco2)c1)c1ccc(Br)c(S(=O)(=O)N2CCCCC2)c1`?
CYP2C9 activ: 0.5; CYP2C19 inhib: 26; CYP2C9 inh: 48; PostGolgi ctrl: 8; CYP2C19 act: 0.7; PostGolgi yeast: 10

How did Cc1cccc(N(CC(=O)N2CCCC2)S(=O)(=O)c2ccccc2)c1 do in these assays?
CYP2C9 activ: 0.3; CYP2C19 inhib: 58*; CYP2C9 inh: 73*; PostGolgi ctrl: -2; CYP2C19 act: 0.4; PostGolgi yeast: -7

Results for COc1ccc(-c2c3c(=O)n(C)c(=O)n(C)c3cn2C2CCCCC2)cc1 ?
CYP2C9 activ: 0.2; CYP2C19 inhib: 70*; CYP2C9 inh: 77*; PostGolgi ctrl: 41*; CYP2C19 act: 0.3; PostGolgi yeast: -18

Results for Cc1ccc(NC(=O)CCc2nnc(SCC(=O)Nc3ccccc3C)n2C)cc1Cl ?
CYP2C9 activ: 0.9; CYP2C19 inhib: 10; CYP2C9 inh: 9; PostGolgi ctrl: -6; CYP2C19 act: 0.9; PostGolgi yeast: -5

Bioassay records: PubChem BioAssay, several laboratories
